Experimental findings from PubChem BioAssay (EPA / NIEHS) are described below.

Read-out in assay [1]: Collagen I, COL1A1 (gene 1277)
The assay can be described thus: BSK_MyoF_CollagenI: BioMAP Diversity Plus: MyoF Assay for Collagen I Biomarker Activity (AID 2284238). As to conditions: primary human lung fibroblasts. Put shortly:
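ELISA readout of Collagen I after 24 h chemical treatment of primary human lung fibroblast cultures; gain of signal scored relative to DMSO vehicle baseline.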

Read-out in assay [2]: Collagen III, COL3A1 (gene 1281)
The assay can be described thus: BSK_MyoF_CollagenIII: BioMAP Diversity Plus: MyoF Assay for Collagen III Biomarker Activity (AID 2284239). As to conditions: primary human lung fibroblasts. Put shortly:
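Lung fibroblast culture; 24 h compound exposure; collagen III by ELISA; gain-of-signal fit vs DMSO baseline.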

Read-out in assay [3]: Interleukin 17F (IL17F), IL17F (gene 112744)
Description: BSK_BT_xIL17F: BioMAP Diversity Plus: BT Assay for Interleukin 17F (IL17F) Biomarker Activity (AID 2284243). As to conditions: primary human B cells with PBMC. Put shortly: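 Secreted IL-17F, read on LumineX xMAP beads, was taken as the endpoint. Cultures combined human B cells and peripheral blood mononuclear cells, sampled 24 hours after dosing, with DMSO serving as negative control.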

Read-out in assay [4]: Actin alpha 1 (ACTA1), ACTA1 (gene 58)
The assay can be described thus: BSK_MyoF_ACTA1: BioMAP Diversity Plus: MyoF Assay for Actin alpha 1 (ACTA1) Biomarker Activity (AID 2284244). To be noted: primary human lung fibroblasts. Put shortly:
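Human lung fibroblast (MyoF system) cultures dosed with test chemical; alpha-SMA measured by ELISA 24 h after dosing, normalized to DMSO control. Cytotoxicity tracked in parallel cultures by SRB total-protein staining.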

Read-out in assay [5]: Interleukin 2 (IL2), IL2 (gene 3558)
The assay can be described thus: BSK_BT_xIL2: BioMAP Diversity Plus: BT Assay for Interleukin 2 (IL2) Biomarker Activity (AID 2284245). To be noted: primary human B cells with PBMC. Put shortly:
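Human B cell plus PBMC co-culture, 24 h after chemical dosing; secreted IL-2 quantified by Luminex xMAP multiplex, fitted for signal gain against DMSO baseline.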

Read-out in assay [6]: Basic fibroblast growth factor (bFGF), FGF2 (gene 2247)
Description: BSK_MyoF_bFGF: BioMAP Diversity Plus: MyoF Assay for Basic fibroblast growth factor (bFGF) Biomarker Activity (AID 2284246). To be noted: primary human lung fibroblasts. Put shortly:
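Human lung fibroblast cultures were dosed and measured 24 h later in 96-well format. bFGF biomarker levels quantified by ELISA, with activity fitted in the positive direction against DMSO.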

The nature of assay [7]: CCTE_Mundy_HCI_hNP1_Casp3_7: CCTE's Caspase-Glo 3/7 Assay in human neuroprogenitor cells for Apoptosis, Mundy Lab (AID 2284240). The method in brief:
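Neuroepithelial-lineage stem cells from WA09 embryonic cells were treated with chemicals after 40–44 h of culture. Twenty-four hours later, caspase-3/7 activation was detected luminescently after a 30 min room-temperature reagent step, with DMSO as baseline.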

Assay [8] is described as follows: CCTE_Mundy_HCI_hNP1_CellTiter: CCTE's Cell Titer-Glo 2 Assay in human neuroprogenitor cells for Viability, Mundy Lab (AID 2284241; active = hit-call score of the fitted dose curve at least 0.9, where 1 is the maximum). Put shortly:
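Measures ATP content in human neural progenitors derived from WA09 embryonic cells. Read-out at 26.5 hours after dosing, with DMSO serving as the negative control and baseline.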

The structures appear in SMILES notation. Where “and” joins values, the source holds several entries; their conditions need not be identical. Identical values can stand only once. Inconclusive results are not listed. Some compounds were tested as several samples or in several runs, with calls that do not always agree. Calls of active or inactive are those of the source. Rule for the calls, unless noted: active = hit-call score of the fitted dose curve at least 0.9, where 1 is the maximum; inactive = score below 0.9.

As to `COC(=O)CCC(F)(F)C(F)(F)C(F)(F)C(F)(F)F`, the result in assay [1], in assay [2], in assay [3], in assay [4], in assay [5] and in assay [6] was inactive.
As to `CC(C)(C)C(=O)CC(=O)C(F)(F)C(F)(F)C(F)(F)F`, the result in assay [1], in assay [2], in assay [7], in assay [8], in assay [3] and in assay [4] was inactive. The outcome in assay [5] and in assay [6] was inactive.
Take `O=S(=O)(OCCOC(F)(F)F)C(F)(F)F`: the result in assay [1], in assay [2], in assay [3], in assay [4], in assay [5] and in assay [6] was inactive.
For the compound `CO[Si](OC)(c1ccccc1)c1ccccc1`, the figures for the concentration at half-maximal activity (AC50) in assay [1], in assay [2] and in assay [4] were 31.6 µM (active), 31.6 µM (active) and 30.8 µM (active), respectively. For the same compound, the outcome in assay [3], in assay [5] and in assay [6] was inactive.
Regarding `FC(F)(F)C(F)(F)C(F)(F)C(F)(F)C(F)(F)C(F)(F)C(F)(F)C(F)(F)CCS`, the outcome in assay [1], in assay [2], in assay [7], in assay [8], in assay [3] and in assay [4] was inactive. Besides, the outcome in assay [5] and in assay [6] was inactive.
Regarding `FC(F)(F)C(F)(F)C(F)(F)C(F)(F)C(F)(F)C(F)(F)CCS`, the result in assay [1], in assay [2], in assay [3], in assay [4], in assay [5] and in assay [6] was inactive.
As to `FC(F)(F)C(F)(F)C(F)(F)C(F)(F)C(F)(F)C(F)(F)C(F)(F)I`, the concentration at half-maximal activity (AC50) in assay [1] was 4.56 µM (active) and 3.16 µM (active); in assay [2], 5.06 µM (active) and 4.85 µM (active); in assay [4], 3.33 µM (active). Also, the result in assay [3], in assay [5] and in assay [6] was inactive.
As to `Cc1ccc(S(=O)(=O)OCC(F)(F)C(F)(F)C(F)(F)C(F)(F)C(F)(F)C(F)F)cc1`, the outcome in assay [1], in assay [2], in assay [3], in assay [4], in assay [5] and in assay [6] was inactive.
As to `FC(F)(F)C(F)(F)C(F)(F)C(F)(F)C(F)(F)C(F)(F)C(F)(F)C(F)(F)F`, the result in assay [1], in assay [2], in assay [7], in assay [8], in assay [3] and in assay [4] was inactive. Moreover, the outcome in assay [5] and in assay [6] was inactive.
`O=C(CC(=O)C(F)(F)C(F)(F)F)C(F)(F)F`: the result in assay [1], in assay [2], in assay [7], in assay [8], in assay [3] and in assay [4] was inactive. For the same compound, the outcome in assay [5] and in assay [6] was inactive. Further, the concentration at half-maximal activity (AC50) in assay [3] is 20.8 µM (active).
Take `O=C(Cl)C(F)(F)C(F)(F)C(F)(F)C(F)(F)C(F)(F)C(F)(F)C(F)(F)C(F)(F)F`: the half-maximal activity concentration (AC50) in assay [1] was 41.3 µM (active) and 41.8 µM (active) and 44.2 µM (active); in assay [2], 22.5 µM (active) and 23.5 µM (active) and 24.7 µM (active); in assay [4] it was 23.6 µM (active) and 43.7 µM (active) and 30 µM (active). Besides, the outcome in assay [3], in assay [5] and in assay [6] was inactive.
Take `FC(F)(F)C(F)(F)C(F)(F)C(F)(F)CCI`: the result in assay [1], in assay [2], in assay [7], in assay [8], in assay [3] and in assay [4] was inactive. Besides, the result in assay [5] and in assay [6] was inactive.
Turning to `O=C(O)C(F)(F)C(F)(F)C(F)(F)F`, the outcome in assay [1], in assay [2], in assay [7], in assay [8], in assay [3] and in assay [4] was inactive. Further, the outcome in assay [5] and in assay [6] was inactive.
For the compound `O=C(O)C(F)(F)C(F)(F)OC(F)(F)F`, the result in assay [1], in assay [2], in assay [7], in assay [8], in assay [3] and in assay [5] was inactive. For the same compound, the outcome in assay [6] was inactive.
For `FC1CC(F)(F)C(F)(F)C1(F)F` (stereo not drawn), the outcome in assay [1], in assay [2], in assay [3], in assay [5] and in assay [6] was inactive.
Turning to `O=S(=O)(OCC(F)F)C(F)(F)F`, the result in assay [1], in assay [2], in assay [3], in assay [5] and in assay [6] was inactive.
Regarding `Nc1ccc([N+](=O)[O-])cc1O`, the result in assay [1], in assay [2], in assay [3], in assay [5] and in assay [6] was inactive.
`CCCCCCC(C)OC(=O)CCCCC(=O)OC(C)CCCCCC` (stereo not drawn): the outcome in assay [1], in assay [2], in assay [3], in assay [5] and in assay [6] was inactive.
Regarding `CCCCCCCCCCCCCCCC[N+](C)(C)Cc1ccccc1`, the AC50 was 0.987 µM (active) in assay [1]; 1.73 µM (active) in assay [2]; 2.96 µM (active) in assay [3]; 2.01 µM (active) in assay [5]; 2.02 µM (active) in assay [6].
Regarding `FC(F)(F)C(F)(F)CNCC(F)(F)C(F)(F)F`, the result in assay [1], in assay [2], in assay [3], in assay [5] and in assay [6] was inactive.
As to `O=C(O)C=C(C(F)(F)F)C(F)(F)F`, the outcome in assay [1], in assay [2] and in assay [6] was inactive. Moreover, the concentration at half-maximal activity (AC50) in assay [3] was 10.4 µM (active) and 8.84 µM (active); in assay [5], 10.1 µM (active) and 5.58 µM (active).
With `C=CC/C=C/C/C=C/C/C=C/C`, the result in assay [1], in assay [2], in assay [3], in assay [5] and in assay [6] was inactive.
Consider `CCc1ccc(C(c2ccc(CC)cc2)C(Cl)Cl)cc1`, for which the AC50 in assay [1] is 9.01 µM (active); in assay [2], 8.17 µM (active); in assay [3], 29.7 µM (active); in assay [5] it was 30.3 µM (active); in assay [6] it was 28.9 µM (active).
As to `CC(=O)Nc1ccc(N=Nc2cc(C)ccc2O)cc1`, the outcome in assay [1], in assay [2], in assay [3], in assay [5] and in assay [6] was inactive.
